Assay results taken from ChEMBL document CHEMBL1961873, “Compounds: GSK PKIS; Assays: Nanosyn kinase panel” (2012).

The compounds below were run against Vascular endothelial growth factor receptor 3 (Homo sapiens) (UniProt P35916). Conditions: at 1 µM.
Sequence of Vascular endothelial growth factor receptor 3 (Homo sapiens) (P35916 whole entry): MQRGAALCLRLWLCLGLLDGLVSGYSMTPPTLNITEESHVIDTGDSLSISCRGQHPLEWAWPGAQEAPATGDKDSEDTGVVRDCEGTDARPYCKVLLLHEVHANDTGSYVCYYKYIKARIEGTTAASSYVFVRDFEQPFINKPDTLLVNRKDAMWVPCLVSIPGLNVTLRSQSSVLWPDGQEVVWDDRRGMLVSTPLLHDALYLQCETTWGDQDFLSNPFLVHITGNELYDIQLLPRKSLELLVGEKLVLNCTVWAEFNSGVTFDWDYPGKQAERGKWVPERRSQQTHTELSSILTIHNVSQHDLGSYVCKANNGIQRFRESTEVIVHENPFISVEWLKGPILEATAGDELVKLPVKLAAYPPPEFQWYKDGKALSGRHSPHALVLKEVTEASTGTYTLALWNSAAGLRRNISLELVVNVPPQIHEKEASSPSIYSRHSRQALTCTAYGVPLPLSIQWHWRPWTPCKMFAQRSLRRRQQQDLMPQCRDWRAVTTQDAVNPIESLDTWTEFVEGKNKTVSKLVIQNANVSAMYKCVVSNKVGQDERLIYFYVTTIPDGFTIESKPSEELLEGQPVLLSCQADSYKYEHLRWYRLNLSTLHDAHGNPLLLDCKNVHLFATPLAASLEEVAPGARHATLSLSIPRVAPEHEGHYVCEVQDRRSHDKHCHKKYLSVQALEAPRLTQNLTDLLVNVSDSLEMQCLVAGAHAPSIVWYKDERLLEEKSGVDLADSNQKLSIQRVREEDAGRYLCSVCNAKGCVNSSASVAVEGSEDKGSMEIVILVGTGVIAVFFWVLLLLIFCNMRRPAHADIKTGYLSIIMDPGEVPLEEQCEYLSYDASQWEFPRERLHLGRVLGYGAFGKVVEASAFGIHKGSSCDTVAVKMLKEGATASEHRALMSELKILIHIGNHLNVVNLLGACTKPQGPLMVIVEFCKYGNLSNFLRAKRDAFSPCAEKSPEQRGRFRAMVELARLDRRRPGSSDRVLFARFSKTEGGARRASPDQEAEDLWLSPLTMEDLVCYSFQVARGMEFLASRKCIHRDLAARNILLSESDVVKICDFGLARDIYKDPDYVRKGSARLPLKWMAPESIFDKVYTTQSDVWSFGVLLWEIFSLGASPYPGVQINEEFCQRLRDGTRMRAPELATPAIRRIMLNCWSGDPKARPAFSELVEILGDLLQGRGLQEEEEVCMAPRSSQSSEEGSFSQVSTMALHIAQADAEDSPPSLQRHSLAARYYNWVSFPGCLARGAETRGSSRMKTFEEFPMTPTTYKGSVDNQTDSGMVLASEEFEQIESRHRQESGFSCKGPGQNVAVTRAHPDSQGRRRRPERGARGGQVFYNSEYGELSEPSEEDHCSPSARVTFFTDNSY

SMILES | inhibition
NC(=O)c1ccc(Oc2nccc(-c3c(-c4ccc(F)cc4)ncn3C3CCNCC3)n2)cc1 | 4.57%
COc1ccc(-c2ccc3c(NC(=O)C4CC4)n[nH]c3n2)cc1 | 1.31%
Cc1ccc(C(=O)NC2CCC2)cc1-c1ccc(C(=O)NCC2CC2)cc1 | 1%
CN(c1ccc(NC(=O)Nc2c(Cl)cccc2Cl)cc1)c1ccnc(Nc2cccc(CS(C)(=O)=O)c2)n1 | 41.7%
O=C(Nc1ccc(Oc2ccc3[nH]c(NC(=O)c4ccccc4)nc3c2)cc1)Nc1cc(C(F)(F)F)ccc1F | 36.2%
Clc1ccc(CNc2nccc(-c3cnn4ncccc34)n2)cc1 | 1.12%
NC(=O)c1cc(-c2ccc(F)cc2)cc(-c2ccncc2)c1N | 0.18%
NS(=O)(=O)c1ccc(Nc2cc(-c3ccc(O)c(F)c3)n[nH]2)cc1 | 16.5%
CCc1nccc2c1nc(-c1nonc1N)n2CC | 3.19%
Fc1ccc(-c2ncn(C3CCNCC3)c2-c2ccnc(Oc3ccc4c(c3)OCO4)n2)cc1 | 5.76%
CS(=O)(=O)CCNCc1cc(-c2cc3c(Nc4ccc(OCc5cccc(F)c5)c(Cl)c4)ncnc3s2)cs1 | -1.31%
CCc1cccc(CC)c1/C=C/c1cncc(C(=O)NC)c1 | 2.42%
COc1ccc(C2=C(N3CCc4ccccc43)C(=O)NC2=O)cc1 | 3.21%
COc1cccc(/C=N/Nc2ncnc3c2cnn3-c2cccc(OC)c2)c1 | -0.55%
N#Cc1ccc(Oc2nccc(-c3c(-c4ccc(F)cc4)ncn3C3CCNCC3)n2)cc1 | -0.83%
O=C(Nc1n[nH]c2cc(-c3ccccc3)ccc12)C1CC1 | 16.9%
FC(F)(F)c1cccc(Nc2nccc(-c3cnn4nc(-c5ccccc5)ccc34)n2)c1 | 6.91%

SMILES | inhibition
COC(=O)Nc1nc2ccc(Sc3ccc(NC(=O)Nc4cc(C(F)(F)F)ccc4F)cc3)cc2[nH]1 | 21.7%
NC(=O)c1cc(-c2ccncc2)cc(-c2ccccc2)c1N | 6.17%
Fc1ccc(-c2ncn(CCCN3CCOCC3)c2-c2ccncc2)cc1 | 0.05%
O=C1Nc2ccccc2/C1=C/Nc1ccc(-n2cncn2)cc1 | 40.2%
CS(=O)(=O)CCNCc1ccc(-c2ccc3ncnc(Nc4ccc(OCc5ccccc5)c(Br)c4)c3c2)o1 | -9.98%
O=C(Nc1n[nH]c2nc(-c3ccc(O)cc3)c(Br)cc12)C1CC1 | 60.9%
CCN(CC)Cc1ccc(Nc2nccc(-c3cnn4ncccc34)n2)cc1 | 0.13%
COc1cc2ncn(-c3cc(OCc4ccccc4C(F)(F)F)c(C(C)=O)s3)c2cc1OC | 5.96%
O=C(Nc1n[nH]c2nc(-c3ccco3)ccc12)C1CC1 | 2.09%
Nc1nccc(-c2c(-c3ccc(F)cc3)ncn2C2CCC(O)CC2)n1 (stereo not drawn) | -0.22%
C/C(Nc1ccc(S(N)(=O)=O)cc1)=C1/C(=O)Nc2ccccc21 | 32.9%
O=C1NC(=O)C(c2cccc(Cl)c2)=C1Nc1ccc(Cl)c(C(=O)O)c1 | 12.2%
O=C(Nc1n[nH]c2cc(-c3cc(F)ccc3F)ccc12)C1CC1 | 1.03%
COc1ccc2cc(-c3c(-c4ccncc4)nc(-c4ccc(S(C)(=O)=O)cc4C)n3C)ccc2c1 | 10.1%
Fc1ccc(-c2ncn(C3CCNCC3)c2-c2ccnc(Oc3ccc(F)c(F)c3)n2)cc1 | -7.54%
CCc1ccc(Oc2nccc(-c3c(-c4ccc(F)cc4)ncn3C3CCNCC3)n2)cc1 | 4.74%
CCC(=O)Nc1ccc(C)c(-c2ccc(C(=O)NCC3CC3)cc2)c1 | -1.74%

What follows are compounds tested against Macrophage colony-stimulating factor 1 receptor (Homo sapiens) (UniProt P07333). Conditions: at 0.1 µM.
Sequence of Macrophage colony-stimulating factor 1 receptor (Homo sapiens) (P07333 whole entry): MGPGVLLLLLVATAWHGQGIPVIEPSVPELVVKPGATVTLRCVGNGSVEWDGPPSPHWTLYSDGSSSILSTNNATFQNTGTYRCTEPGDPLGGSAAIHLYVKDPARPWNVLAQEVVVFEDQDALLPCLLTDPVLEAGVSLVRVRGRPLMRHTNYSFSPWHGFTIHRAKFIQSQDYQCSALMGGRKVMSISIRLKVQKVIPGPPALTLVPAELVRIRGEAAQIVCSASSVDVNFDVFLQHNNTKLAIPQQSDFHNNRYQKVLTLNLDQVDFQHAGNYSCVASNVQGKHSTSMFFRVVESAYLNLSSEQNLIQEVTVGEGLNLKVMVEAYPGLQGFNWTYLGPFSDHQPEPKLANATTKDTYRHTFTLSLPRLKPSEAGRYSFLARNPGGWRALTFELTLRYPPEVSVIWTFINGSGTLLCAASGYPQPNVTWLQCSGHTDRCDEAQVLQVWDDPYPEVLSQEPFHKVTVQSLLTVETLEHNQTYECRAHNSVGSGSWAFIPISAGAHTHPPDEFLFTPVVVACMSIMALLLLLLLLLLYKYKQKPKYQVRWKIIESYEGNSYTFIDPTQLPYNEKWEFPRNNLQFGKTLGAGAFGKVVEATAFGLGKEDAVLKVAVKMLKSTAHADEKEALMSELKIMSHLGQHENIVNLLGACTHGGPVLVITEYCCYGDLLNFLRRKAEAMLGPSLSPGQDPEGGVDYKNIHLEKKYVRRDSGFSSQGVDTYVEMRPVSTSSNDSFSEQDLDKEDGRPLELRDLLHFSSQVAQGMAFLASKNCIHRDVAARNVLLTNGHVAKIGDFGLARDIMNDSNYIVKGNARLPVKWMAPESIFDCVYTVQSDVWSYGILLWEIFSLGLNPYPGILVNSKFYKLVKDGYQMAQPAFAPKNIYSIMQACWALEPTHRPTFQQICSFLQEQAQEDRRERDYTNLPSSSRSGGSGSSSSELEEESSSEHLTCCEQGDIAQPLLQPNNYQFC

SMILES | inhibition
NC(=O)c1ccc(Oc2nccc(-c3c(-c4ccc(F)cc4)ncn3C3CCNCC3)n2)cc1 | 5.61%
COc1ccc(-c2ccc3c(NC(=O)C4CC4)n[nH]c3n2)cc1 | 1.02%
Cc1ccc(C(=O)NC2CCC2)cc1-c1ccc(C(=O)NCC2CC2)cc1 | -2.9%
CN(c1ccc(NC(=O)Nc2c(Cl)cccc2Cl)cc1)c1ccnc(Nc2cccc(CS(C)(=O)=O)c2)n1 | 92.1%
O=C(Nc1ccc(Oc2ccc3[nH]c(NC(=O)c4ccccc4)nc3c2)cc1)Nc1cc(C(F)(F)F)ccc1F | 4.75%
Clc1ccc(CNc2nccc(-c3cnn4ncccc34)n2)cc1 | 1.45%
NC(=O)c1cc(-c2ccc(F)cc2)cc(-c2ccncc2)c1N | 2.97%
NS(=O)(=O)c1ccc(Nc2cc(-c3ccc(O)c(F)c3)n[nH]2)cc1 | 0.43%
CCc1nccc2c1nc(-c1nonc1N)n2CC | -0.59%
Fc1ccc(-c2ncn(C3CCNCC3)c2-c2ccnc(Oc3ccc4c(c3)OCO4)n2)cc1 | 2.5%
CS(=O)(=O)CCNCc1cc(-c2cc3c(Nc4ccc(OCc5cccc(F)c5)c(Cl)c4)ncnc3s2)cs1 | 7.21%
CCc1cccc(CC)c1/C=C/c1cncc(C(=O)NC)c1 | -1.63%
COc1ccc(C2=C(N3CCc4ccccc43)C(=O)NC2=O)cc1 | 2.49%
COc1cccc(/C=N/Nc2ncnc3c2cnn3-c2cccc(OC)c2)c1 | 1.79%
N#Cc1ccc(Oc2nccc(-c3c(-c4ccc(F)cc4)ncn3C3CCNCC3)n2)cc1 | 0.11%
O=C(Nc1n[nH]c2cc(-c3ccccc3)ccc12)C1CC1 | 4.54%
FC(F)(F)c1cccc(Nc2nccc(-c3cnn4nc(-c5ccccc5)ccc34)n2)c1 | -2.73%

SMILES | inhibition
COC(=O)Nc1nc2ccc(Sc3ccc(NC(=O)Nc4cc(C(F)(F)F)ccc4F)cc3)cc2[nH]1 | 0.81%
NC(=O)c1cc(-c2ccncc2)cc(-c2ccccc2)c1N | 22.8%
Fc1ccc(-c2ncn(CCCN3CCOCC3)c2-c2ccncc2)cc1 | 0.18%
O=C1Nc2ccccc2/C1=C/Nc1ccc(-n2cncn2)cc1 | 6.47%
CS(=O)(=O)CCNCc1ccc(-c2ccc3ncnc(Nc4ccc(OCc5ccccc5)c(Br)c4)c3c2)o1 | -1.9%
O=C(Nc1n[nH]c2nc(-c3ccc(O)cc3)c(Br)cc12)C1CC1 | 3.87%
CCN(CC)Cc1ccc(Nc2nccc(-c3cnn4ncccc34)n2)cc1 | 29.6%
COc1cc2ncn(-c3cc(OCc4ccccc4C(F)(F)F)c(C(C)=O)s3)c2cc1OC | 0.38%
O=C(Nc1n[nH]c2nc(-c3ccco3)ccc12)C1CC1 | -1.01%
Nc1nccc(-c2c(-c3ccc(F)cc3)ncn2C2CCC(O)CC2)n1 (stereo not drawn) | 2.19%
C/C(Nc1ccc(S(N)(=O)=O)cc1)=C1/C(=O)Nc2ccccc21 | 12.1%
O=C1NC(=O)C(c2cccc(Cl)c2)=C1Nc1ccc(Cl)c(C(=O)O)c1 | -0.3%
O=C(Nc1n[nH]c2cc(-c3cc(F)ccc3F)ccc12)C1CC1 | -1.77%
COc1ccc2cc(-c3c(-c4ccncc4)nc(-c4ccc(S(C)(=O)=O)cc4C)n3C)ccc2c1 | 0.81%
Fc1ccc(-c2ncn(C3CCNCC3)c2-c2ccnc(Oc3ccc(F)c(F)c3)n2)cc1 | 1.11%
CCc1ccc(Oc2nccc(-c3c(-c4ccc(F)cc4)ncn3C3CCNCC3)n2)cc1 | 1.36%
CCC(=O)Nc1ccc(C)c(-c2ccc(C(=O)NCC3CC3)cc2)c1 | -2.39%
